# Reference: PubChem BioAssay (EPA / NIEHS)
# The source made the active and inactive calls. The calls were made as follows: active = hit-call score of the fitted dose curve at least 0.9, where 1 is the maximum; inactive = score below 0.9.
# Tests used:
# [1] = Tanguay_ZF_120hpf_MO24: Oregon State University Tanguay Lab 24 Hour Post-fertilization zebrafish Assay for Mortality (AID 2284389)
# Procedure, shortened: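 Dechorionated wild-type zebrafish embryos, 1 per well, statically exposed from 6 hpf at 28C, 0.64% DMSO final. Mortality scored as binary present/absent at 24 hpf by brightfield microscopy, relative to DMSO.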
# [2] = Tanguay_ZF_120hpf_AXIS: Oregon State University Tanguay Lab 120 Hour Post-fertilization zebrafish Assay for Axial Malformation (AID 2284398)
# Procedure, shortened: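 Dechorionated 5D wild-type zebrafish embryos exposed statically, one per well, from 6 to 120 hpf at 28C, 0.64% DMSO. Axial malformation scored as present/absent by brightfield microscopy at 120 hpf; dead embryos not scored.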
# [3] = Tanguay_ZF_120hpf_EDEM: Oregon State University Tanguay Lab 120 Hour Post-fertilization zebrafish Assay for Edema Malformation (AID 2284400)
# Procedure, shortened: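 Dechorionated Tropical 5D wild-type embryos, one per well, statically exposed from 6 to 120 hpf at 28C in 0.64% DMSO. Edema scored present/absent by brightfield microscopy at 120 hpf; dead embryos not scored; fit versus DMSO.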
# [4] = Tanguay_ZF_120hpf_ANY: Oregon State University Tanguay Lab 120 Hour Post-fertilization zebrafish Assay for Any Mortality and Malformation (AID 2284404)
# Procedure, shortened: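 Dechorionated Tropical 5D wild-type embryos, one per well from 6 hpf, static exposure in sealed, dark plates at 28C until 120 hpf, 0.64% DMSO final. Brightfield scoring of mortality and malformations as binary presence/absence, pooling 13 morphology endpoints.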
# [5] = CCTE_Padilla_ZF_Score.Craniofacial: CCTE's 144 Hour Post-fertilization zebrafish Assay Score for Craniofacial Malformation, Padilla Lab (AID 2284405)
# Procedure, shortened: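 Wild-type zebrafish embryos (with chorions), one per well in 10% Hanks', were dosed at 6–8 hpf in sealed plates and kept at 26C. They were rinsed at 5 dpf. At 6 dpf two blinded assessors scored craniofacial malformations by brightfield stereomicroscopy.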
# [6] = CCTE_Padilla_ZF_Score.Edema: CCTE's 144 Hour Post-fertilization zebrafish Assay Score for Edema Malformation, Padilla Lab (AID 2284406)
# Procedure, shortened: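 Wild-type zebrafish embryos, one per well in Hanks' solution, dosed at 6-8 hpf, sealed and reared at 26C on a 14:10 h cycle; rinsed on 5 dpf. At 6 dpf, blinded assessors scored edema by stereomicroscopy.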
# [7] = CCTE_Padilla_ZF_Score.Spine: CCTE's 144 Hour Post-fertilization zebrafish Assay Score for Spine Malformation, Padilla Lab (AID 2284407)
# Procedure, shortened: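 Wild-type zebrafish embryos, one per well in Hanks' solution, dosed at 6–8 hpf in sealed plates at 26C, 14:10 h light:dark; rinsed at 5 dpf. Two blinded assessors scored spinal defects by stereomicroscopy at 6 dpf; fitted versus DMSO.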
# [8] = CCTE_Padilla_ZF_Score.Swim_bladder: CCTE's 144 Hour Post-fertilization zebrafish Assay Score for Swim Bladder Malformation, Padilla Lab (AID 2284408)
# Procedure, shortened: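 Wild-type zebrafish embryos, one per well in 10% Hanks', dosed at 6–8 hpf, sealed, reared at 26C and rinsed at 5 dpf. Blinded assessors scored uninflated swim bladder by stereomicroscopy at 6 dpf, relative to DMSO.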
# [9] = Tanguay_ZF_120hpf_BRN: Oregon State University Tanguay Lab 120 Hour Post-fertilization zebrafish Assay for Brain Region Malformation (AID 2284402)
# Procedure, shortened: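 Dechorionated wild-type Tropical 5D zebrafish embryos exposed statically from 6 to 120 hpf at 28C, one per well, 0.64% DMSO final. Brain malformation scored at 120 hpf by brightfield as present/absent; dead embryos not scored.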
# [10] = Tanguay_ZF_120hpf_MORT: Oregon State University Tanguay Lab 120 Hour Post-fertilization zebrafish Assay for Mortality (AID 2284399)
# Procedure, shortened: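 Dechorionated wild-type Tropical 5D zebrafish embryos, one per well from 6 hpf, static exposure to 120 hpf at 28C in sealed dark plates, 0.64% DMSO final. Mortality scored as binary by brightfield at 24 and 120 hpf.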
# [11] = Tanguay_ZF_120hpf_CRAN: Oregon State University Tanguay Lab 120 Hour Post-fertilization zebrafish Assay for Craniofacial Malformation (AID 2284397)
# Procedure, shortened: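 Dechorionated Tropical 5D wild-type zebrafish embryos, one per well, were statically exposed from 6 to 120 hpf at 28C in 0.64% DMSO, with 5uM trimethyltin chloride as positive control. Craniofacial malformation was scored present/absent by brightfield microscopy, relative to DMSO.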
# [12] = Tanguay_ZF_120hpf_TCHR: Oregon State University Tanguay Lab 120 Hour Post-fertilization zebrafish Assay for Touch Responsive (AID 2284403)
# Procedure, shortened: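 Dechorionated Tropical 5D wild-type zebrafish embryos, one per well from 6 hpf, were statically exposed to 120 hpf at 28 °C (0.64% DMSO). Touch response was scored present/absent at 120 hpf and not scored in dead larvae.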
smiles,measurement,setting,value
O=S(=O)(OCCOC(F)(F)F)C(F)(F)F,outcome,[1],inactive
same,outcome,[2],inactive
same,outcome,[3],inactive
same,outcome,[4],inactive
same,outcome,[5],inactive
same,outcome,[6],inactive
same,outcome,[7],inactive
same,outcome,[8],inactive
O=C(O)C(F)(F)C(F)(F)C(F)(F)C(F)(F)F,outcome,[1],inactive
same,outcome,[2],inactive
same,outcome,[3],inactive
same,outcome,[9],inactive
same,outcome,[4],inactive
same,outcome,[5],inactive
same,outcome,[6],inactive
same,outcome,[7],inactive
same,outcome,[8],inactive
O=C(O)C(F)(F)C(F)(F)C(F)(F)C(F)(F)C(F)(F)C(F)(F)C(F)(F)C(F)(F)C(F)(F)C(F)(F)C(F)(F)C(F)(F)F,outcome,[1],inactive
same,outcome,[2],inactive
same,outcome,[3],inactive
same,AC50,[4],26.3 µM (active)
same,outcome,[5],inactive
same,outcome,[6],inactive
same,outcome,[7],inactive
same,outcome,[8],inactive
O=S(=O)(O)C(F)(F)C(F)(F)C(F)(F)C(F)(F)C(F)(F)C(F)(F)C(F)(F)F,outcome,[1],inactive
same,AC50,[2],49.5 µM (active)
same,AC50,[3],46.3 µM (active)
same,AC50,[4],33 µM (active)
same,AC50,[5],65.3 µM (active)
same,AC50,[6],25.8 µM (active)
same,outcome,[7],inactive
same,AC50,[8],21.3 µM (active)
FC(F)(F)C(F)(F)C(F)(F)C(F)(F)C(F)(F)C(F)(F)C(F)(F)Br,outcome,[1],inactive
same,outcome,[2],inactive
same,outcome,[3],inactive
same,outcome,[9],inactive
same,outcome,[4],inactive
same,outcome,[5],inactive
same,outcome,[6],inactive
same,outcome,[7],inactive
same,outcome,[8],inactive
OCC(F)(F)C(F)(F)C(F)(F)C(F)(F)C(F)(F)C(F)F,outcome,[1],inactive
same,outcome,[2],inactive
same,outcome,[3],inactive
same,outcome,[4],inactive
same,outcome,[5],inactive
same,outcome,[6],inactive
same,outcome,[7],inactive
same,outcome,[8],inactive
FC(F)(Br)C(F)(F)C(F)(F)C(F)(F)C(F)(F)C(F)(F)Br,outcome,[5],inactive
same,outcome,[6],inactive
same,outcome,[7],inactive
same,outcome,[8],inactive
Cc1ccc(S(=O)(=O)OCC(F)(F)C(F)(F)C(F)(F)C(F)(F)C(F)(F)C(F)F)cc1,outcome,[1],inactive
same,outcome,[2],inactive
same,outcome,[10],inactive
same,outcome,[3],inactive
same,outcome,[4],inactive
same,outcome,[5],inactive
same,outcome,[6],inactive
same,outcome,[7],inactive
same,AC50,[8],9.81 µM (active)
C=CC(=O)OCC(F)(F)C(F)(F)C(F)(F)C(F)(F)C(F)(F)C(F)(F)C(F)(F)F,outcome,[1],inactive
same,outcome,[2],inactive
same,outcome,[3],inactive
same,outcome,[4],inactive
same,outcome,[5],inactive
same,outcome,[6],inactive
same,outcome,[7],inactive
same,outcome,[8],inactive
O=C(O)C(F)(OC(F)(F)C(F)(OC(F)(F)C(F)(OC(F)(F)C(F)(F)C(F)(F)F)C(F)(F)F)C(F)(F)F)C(F)(F)F (stereo not given),outcome,[1],inactive
same,outcome,[11],inactive
same,outcome,[2],inactive
same,outcome,[3],inactive
same,outcome,[4],inactive
same,outcome,[5],inactive
same,outcome,[6],inactive
same,outcome,[7],inactive
same,outcome,[8],inactive
FC(F)(F)C(F)(F)C(F)(F)C(F)(F)C(F)(F)C(F)(F)C(F)(F)I,outcome,[1],inactive
same,outcome,[11],inactive
same,outcome,[2],inactive
same,outcome,[3],inactive
same,outcome,[4],inactive
same,outcome,[5],inactive
same,AC50,[6],10.2 µM (active)
same,outcome,[7],inactive
same,AC50,[8],63.8 µM (active)
O=C(O)C(F)(F)C(F)(F)C(F)(F)C(F)(F)C(F)(F)C(F)(F)C(F)(F)C(F)(F)C(F)(F)C(F)(F)C(F)(F)C(F)(F)C(F)(F)F,outcome,[1],inactive
same,outcome,[2],inactive
same,outcome,[10],inactive
same,outcome,[3],inactive
same,outcome,[12],inactive
same,outcome,[4],inactive
same,outcome,[5],inactive
same,outcome,[6],inactive
same,outcome,[7],inactive
same,outcome,[8],inactive
O=S(=O)(OCC(F)F)C(F)(F)F,outcome,[1],inactive
same,outcome,[2],inactive
same,outcome,[3],inactive
same,outcome,[4],inactive
same,outcome,[5],inactive
same,outcome,[6],inactive
same,outcome,[7],inactive
same,outcome,[8],inactive
FC(F)(I)C(F)(F)C(F)(F)C(F)(F)I,AC50,[5],76.2 µM (active)
same,AC50,[6],24.3 µM (active)
same,outcome,[7],inactive
same,AC50,[8],27.5 µM (active)
O=C(O)C=C(C(F)(F)F)C(F)(F)F,outcome,[1],inactive
same,outcome,[2],inactive
same,outcome,[3],inactive
same,outcome,[9],inactive
same,outcome,[4],inactive
same,outcome,[5],inactive
same,outcome,[6],inactive
same,outcome,[7],inactive
same,outcome,[8],inactive
